In all, about 360,000 compounds went through this assay and about 17,000 (4.7%) were called active. Not shown: some 5% with an inconclusive outcome. The sample holds actives, similar compounds and a random draw of the others, so the mix is not that of the screen. No stated cut-off is given here; in the data, active means activity change below about -50%; inconclusive means mostly about -30% to -49%; inactive means weaker than that.
Assay: qHTS for Inhibitors of Inflammasome Signaling: IL-1-beta AlphaLISA Primary Screen
Conditions: THP-1 LPS/ATP IL-1B secretion, 16 h; at 57.5 µM, hits give low values
Outline: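 Secreted IL-1B measured by AlphaLISA bead assay after 16 h compound exposure of THP-1 cells; compounds (final up to 57.5 uM) added 1 h before LPS (250 ng/mL) and ATP (1.25 mM) stimulation; lower signal means less secretion.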
On the % scale 0 is the no-effect control and ±100 the full control effect.

Activity change, inactive:
Cc1cc(C)n2c(Nc3c(C)cccc3C)c(CCc3ccccc3)nc2n1 0%
Cc1ccc(CNC(=O)Nc2nnc([C@H]3C[C@H](O)[C@@H](CO)O3)s2)cc1 3.84%
CC(=O)c1ccc(OCC(=O)N(C)C2CCS(=O)(=O)C2)cc1 (configuration not stated) -0.496%
COc1ccc(C(=O)NC(C)Cn2nc(C)cc2C)cc1OC1CCN(C(C)=O)CC1 (configuration not stated) 0%
O=C(COC(=O)c1cnc(Cl)c(Cl)c1)NCc1ccco1 10%
COc1cccc(C(O)Cc2nc3ccccc3n2C)c1OC (configuration not stated) 11.4%
COc1cc(/C=N/O)cc(Br)c1OS(=O)(=O)c1ccc(C)cc1 -4.12%
CCN1C(=O)[C@H]2[C@@H](c3ccccc3)N[C@]3(CCCN(Cc4ccc(C)cc4)C3=O)[C@H]2C1=O -7.34%
O=C(c1cc(C2CCCCN2S(=O)(=O)c2ccccc2)on1)N1CCOCC1 (configuration not stated) 0%
Brc1ccc2nc(-c3ccccc3)c(Cc3ccccc3)n2c1 28.2%
CS(=O)(=O)c1cccc(-c2ccc3nncn3c2)c1 11.3%
O=C(NN=Cc1ccc2c(c1)CCC2)c1ccccc1O -24.6%
NC(=O)CSc1nnc(-c2cccc(S(=O)(=O)N3CCOCC3)c2)o1 -7.22%
Cc1ccn2c(-c3csc(Nc4ccc(C(=O)O)cc4)n3)c(C)nc2c1 30.5%
CN(C)Cc1ccc(F)cc1Sc1cc(Cl)ccc1Cl 4.08%
O=C(NCc1cccc(C(F)(F)F)c1)c1ccc2sc(COCCO)nc2c1 28.9%
Cc1ccc(S(=O)(=O)N2CCOCC2)cc1NC(=O)CSc1nnc(N)s1 18.9%
N#Cc1ccc(-c2nc3c(Cl)cc(C(F)(F)F)cn3c2Cc2ccccc2C(F)(F)F)cc1 23.1%
CC(C)(C)c1nc2ccccc2c(=O)n1N1C(=O)c2ccccc2C1=O -1.36%
CCOC(=O)[C@]12CCCC=C1N(CCC1=CCCCC1)C(=O)[C@H](CC(=O)N1CCCCC1)C2 19.5%
CCOc1ccc(NC(=O)c2ccc(NC(=O)C3CCCO3)cc2)cc1 (configuration not stated) -7.47%
CCC(C(=O)NC(C)(C)C)n1c(-c2ccccc2)nc2ccccc21 (configuration not stated) 3.76%
CCCCc1nc2ccccc2c(NC(=O)CN2CCN(C)CC2)c1CCC -6.28%
NS(=O)(=O)c1ccc(CNC(=O)c2cc(S(=O)(=O)N3CCOCC3)ccc2N2CCCC2)cc1 -15.8%
CC1=C(N2CCN(c3ncccn3)CC2)CCC1=O 8.92%
CN1CCN(c2ccc3c(c2)OC[C@H](Cc2ccccc2)NS3(=O)=O)CC1 2.92%
COC(=O)C(Cc1c[nH]c2ccccc12)NC(=O)CCNC(=O)c1ccco1 (configuration not stated) 19.3%
CCCNC(=O)C1(C)CCCN(Cc2c(C)nn(-c3ccccc3)c2C)C1 (configuration not stated) 0%
CC(C)CC1C(=O)N(Cc2cn(CC3CCCCC3)nn2)CCS(=O)(=O)N1Cc1ccc(-c2ccc(Cl)cc2)cc1 (configuration not stated) -2.11%
CCN(CC)c1ccc(C(=O)Nn2c(C)nc3ccccc3c2=O)cc1 18.5%
CC(C)(C)OC(=O)N(Cc1ccccc1)Cc1ccc(OCc2cccc(NC(=O)c3ccccc3)c2)cc1 9.51%
CN1C(=O)C(CC(=O)Nc2ccccc2)S/C1=N/c1nccs1 (configuration not stated) -2.9%
CC(C)(C)c1ccc(/C=C/C(=O)NCCCn2ccnc2)cc1 -13.5%
O=[N+]([O-])c1ccc(N=NNc2ccc([N+](=O)[O-])cc2)cc1 -3.41%
COc1ccc(Cn2nnc3c(=O)[nH]c(C4CCN(C(=O)c5ccccc5Cl)CC4)nc32)cc1 0%
CCCC(=O)N1CCC1(C)C(=O)NCc1ccc(SC)cc1 (configuration not stated) 21.3%
c1ccc(-c2c[nH]c(-c3ccccc3)c2)cc1 14%
COc1cc(C#Cc2ccc3cc(CCCO)oc(=O)c3c2)cc(OC)c1 0%
CNS(=O)(=O)c1ccc2c(c1)[nH]c(=S)n2C -25%
COc1cccc(-c2ccc3c(c2)N(Cc2ccccc2OC)C(=O)C(C)S3)c1 (configuration not stated) 43.9%
COc1ccc(CCNC(=S)N2CCN(S(=O)(=O)c3ccc(Cl)cc3)CC2)cc1 0%
CCCCCCCN=C(C)c1ccccc1O 19.8%
Cc1sc2ncnc(SCC(=O)NC3CCS(=O)(=O)C3)c2c1C (configuration not stated) -4.05%
Cc1nn(C)cc1C(=O)c1ccccc1 0%
CCc1ccccc1OCC(=O)Nc1ccc2c(c1)OCCO2 -6.79%
CC(C)(C)OC(=O)N1CCN(C(=O)c2[nH]c(C(F)(F)F)nc2-c2ccccc2)CC1 13.4%

Activity change, active:
O=C(Cc1ccc(S(=O)(=O)N2CCOCC2)s1)Nc1ccc(Br)c(C(F)(F)F)c1 -61%
CCOC(=O)c1ccc(NC(=O)c2nc[nH]c2C(=O)N[C@@H](CCCCNC(=O)OC(C)(C)C)C(=O)OC(C)(C)C)cc1 -62.8%
COc1ccccc1NC(=O)c1cc(Cl)nnc1Cl -97.2%
CCOC(=O)C(=Cc1ccccc1)C(=O)c1ccccc1 -98.2%
COc1cccc(CNc2nc(C(F)(F)F)nc3ccccc23)c1 -81.4%
CC(C)C[C@H]1CN([C@@H](CC(C)C)CN2CCC[C@@H]2CN2C(=O)C(=O)NC[C@@H]2Cc2ccccc2)C(=O)C(=O)N1CCc1ccccc1 -63.4%
O=c1[nH]c2ccccc2n1C1CCN(CCOc2ccccc2)CC1 -51.9%
CCc1ccc(NC(=O)CN2C(=O)COc3ccc(S(=O)(=O)N4CCCC4)cc32)cc1 -54.9%
CSc1nc2ccc(NC(=O)c3c(F)cccc3F)cc2s1 -101%
N#Cc1cccc(NC(=O)COC(=O)c2ccccc2C(=O)c2ccc(Cl)c([N+](=O)[O-])c2)c1 -112%
CC(=O)c1ccc(NC(=O)c2sc3nc4n(c(=O)c3c2C)CCCCC4)cc1 -59.8%

— PubChem BioAssay AID743279 (National Center for Advancing Translational Sciences (NCATS), 2014)
